Bioassay records deposited in PubChem by several laboratories.
TNF death inh: inhibitors of TNF-alpha induced necroptosis in Jurkat FADD-/- cells. Jurkat FADD-/- TNF necroptosis rescue, ATP luminescence, 24 h; 0 = TNF only, 100 = no-TNF cells. activation (protection from cell death), % at 10 µM. hit rate 0.068% among 220,000;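 active = activation, meaning protection from cell death, of at least 50% relative to plate controls; inactive = activation below 50%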;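 also: necroptosis triggered by 40 ng/mL TNF-alpha added together with compound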
zVAD death inh: blocks zVAD induced death of L929 cells. L929 zVAD necroptosis rescue, ATP luminescence, 24 h; with zVAD 60 µM. viability rescue, % at 10 µM. hit rate 0.38% among 220,000. AID 1377;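 active = activation, scaled between plate controls, above about 75%, limit read from the data; inactive = activation under that limit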;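 also: 0% = zVAD with DMSO and 100% = DMSO alone without zVAD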
HIF activator: HIF pathway transcriptional activation; U2OS HRE-luciferase reporter, luminescence; normalized: DMSO 0%, desferrioxamine 100%; activation, % at 7.5 µM (by protocol); hit rate 0.32% among 300,000; AID 1910;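 active = mean activation of at least 10% of the iron chelator positive control signal, with at least half of replicates also reaching 10%; inconclusive = mean and replicate majority disagree about reaching 10%; inactive = mean and most replicates under 10%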
Calb FLC: C. albicans growth modulation with fluconazole; C. albicans CaCi-2 (fluconazole-resistant clinical isolate) + fluconazole, Alamar Blue growth, 48 h; growth inhibition, % (test concentration not listed); hit rate 0.57% among 300,000;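 active = growth inhibition above about 58% in most replicates, limit read from the data, passing the limit was not always enough; inconclusive = exactly half the replicates above a set limit; inactive = most replicates below a set limit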;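 also: all wells also contain fluconazole at 8 µg/ml as a sub-toxic cotreatment; 0% = median of DMSO wells and 100% = median of geldanamycin control wells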
Active calls of the source: *; u = inconclusive; x = not tested or not shown. In the library only some 1.1% were active in any assay of this set; here they are far more common.

SMILES	TNF death inh	zVAD death inh	HIF activator	Calb FLC
O=C(COC(=O)Cc1ccccc1[N+](=O)[O-])Nc1nnc(-c2ccccc2)o1	x	x	1	9
COc1ccc(-c2nnc(NC(=O)c3ccc(F)cc3)o2)cc1	-2	0	0	92*
NNc1ccc(Cc2ccc(Cl)cc2Cl)nn1	-1	56	-1	-1
CCc1ccc(NC(=O)Nc2ccsc2C(=O)OC)cc1	x	x	3	-3
C/C(=N\Nc1ccc2nncn2n1)c1ccco1	6	2	0	0
Cc1ccc2c(C(=O)CN3CC(C)CC(C)C3)c(C)[nH]c2c1 (centres undefined)	x	x	2	-6
CCOc1ccccc1C1C2=C(COC2=O)Nc2cc3c(cc21)OCO3 (centres undefined)	-9	-1	2	83*
c1ccc(-n2ncc3c(NCc4ccco4)ncnc32)cc1	-5	1	9.5*	0
O=C(NCCCN1CCOCC1)c1ccc2c(c1)N(Cc1c(F)cccc1Cl)C(=O)c1ccccc1S2	x	x	0	-2
CN1C(=O)C(C)(C)c2cc(S(=O)(=O)NCCc3ccc(Cl)cc3)ccc21	x	x	0	8
O=C(CCCl)N(Cc1nc2ccccc2c(=O)[nH]1)Cc1cccs1	0	30	0	56*
O=[N+]([O-])c1ccc(O)c2ncccc12	-25	7	0	99*
COc1ccccc1C(=O)Nc1nnc(-c2ccc(Cl)cc2)o1	1	0	0	-2
CC(=O)Cc1nsc(Nc2ccc(F)cc2)n1	6	1	x	-15
CCCC(=O)NC(c1ccco1)c1cc([N+](=O)[O-])c2cccnc2c1O (centres undefined)	-1	0	0	109*
CC(=O)c1ccc(OCc2cc(C(=O)NCCn3nc(C)cc3C)no2)cc1	x	x	3	6
Cc1cc(C)nc(NC(=NCc2ccc3c(c2)OCO3)NC(=O)Nc2ccccc2)n1	0	1	0	122*
CC(=O)N1CCC(=NNC(=O)c2cc3ccccc3cc2O)CC1	x	x	45*	82*
CCN1/C(=C/c2ccc3ccccc3[n+]2CC)C=Cc2ccccc21	-10	-2	1	105*
N=c1c2c(-c3ccccc3)c(-c3ccccc3)n(Cc3ccco3)c2ncn1Cc1ccccc1	-7	8	3	8
Cc1ccc(C(=O)NCC#N)cc1	0	0	0	-10
c1ccc(-c2cn(-c3ccccc3)c3[n+]2CCCS3)cc1	-2	-1	0	-12
O=C(c1ccc(Cn2c(=O)[nH]c3ccccc3c2=O)cc1)N1CCN(c2ccc(F)cc2)CC1	-12	0	-1	63*
CCOc1ccc(NC(=O)CN(C)C(=O)CCCc2c[nH]c3ccccc23)cc1OCC	x	x	0	-1
Cc1cc(C)cc(NC(=O)Nc2cccnc2)c1	x	x	1	-11
SMILES	TNF death inh	zVAD death inh	HIF activator	Calb FLC
Cc1ccc(NC(=O)c2ccc(-n3cccn3)c([N+](=O)[O-])c2)cc1	0	0	0	-16
CCc1c(C)c2ccc(OCC(=O)NCC3CCC(C(=O)O)CC3)cc2oc1=O (centres undefined)	x	x	0	-5
Cc1ccc(C(=O)NC(=S)NNC(=O)CC#N)cc1	-1	32	0	109*
CCOc1ccc2nc(NC(=O)CCn3cccc3)sc2c1	6	85*	0	-2
COc1ccc(NC(=O)Cn2cnc3c(cnn3C(C)(C)C)c2=O)cc1OC	2	3	-1	-12
CC(NC(=O)CN1C(=O)NC(C)(c2cccc3ccccc23)C1=O)c1ccccc1 (centres undefined)	x	x	0	-7
CC(=O)Nc1ncnc2c1c(-c1ccc(Cl)cc1)nn2C(C)(C)C	2	67	0	102*
COc1ccc2nc(NC(C)=O)sc2c1	-1	64	0	-4
CCCOc1ccc(C(=O)NNC(=O)CCNC(=O)c2ccccc2Cl)cc1OC	x	x	0	0
CC1CCc2sc3ncnc(N4CCOCC4)c3c2C1 (centres undefined)	-2	0	1	5
CCN(CC)CCC(=O)Nc1cccc2c1C(=O)c1ccccc1C2=O	-26	52	26*	-16
COc1cccc(-n2c(SCC(=O)N3CCOCC3)nc3c([nH]c4ccccc43)c2=O)c1	-1	1	457*	6
